Screen size: about 390,000 compounds; about 4,700 (1.2%) were called active. Another 4% or so got no clear call; they are omitted. Calls follow the shape of the dose curve; as a rule, active = well fitted inhibition curve with a large enough effect; inconclusive = small, poorly fitted or top-dose-only effect, or another doubt; inactive = no such curve, though single readings can be large or run the other way. What follows is part of a selection rich in actives, with near analogues and random picks from the rest. A call without a number means that no potency is given here.
What follows are compounds tested against DNA polymerase eta (Homo sapiens) (UniProt Q9Y253) (assay: qHTS for Inhibitors of Polymerase Eta). Details: recombinant Pol eta, fluorescent DNA replication assay; series mostly up to 114 µM.
In short: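 Pol eta at 10 nM preincubated with compounds 15 min at room temperature; reaction started with fluorescent substrate (50 nM final) and read kinetically at 0 and 10 min.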
Potency is read from the fitted curve at half-maximal effect.

DNA polymerase eta (Homo sapiens), sequence (Q9Y253 whole entry, looked up): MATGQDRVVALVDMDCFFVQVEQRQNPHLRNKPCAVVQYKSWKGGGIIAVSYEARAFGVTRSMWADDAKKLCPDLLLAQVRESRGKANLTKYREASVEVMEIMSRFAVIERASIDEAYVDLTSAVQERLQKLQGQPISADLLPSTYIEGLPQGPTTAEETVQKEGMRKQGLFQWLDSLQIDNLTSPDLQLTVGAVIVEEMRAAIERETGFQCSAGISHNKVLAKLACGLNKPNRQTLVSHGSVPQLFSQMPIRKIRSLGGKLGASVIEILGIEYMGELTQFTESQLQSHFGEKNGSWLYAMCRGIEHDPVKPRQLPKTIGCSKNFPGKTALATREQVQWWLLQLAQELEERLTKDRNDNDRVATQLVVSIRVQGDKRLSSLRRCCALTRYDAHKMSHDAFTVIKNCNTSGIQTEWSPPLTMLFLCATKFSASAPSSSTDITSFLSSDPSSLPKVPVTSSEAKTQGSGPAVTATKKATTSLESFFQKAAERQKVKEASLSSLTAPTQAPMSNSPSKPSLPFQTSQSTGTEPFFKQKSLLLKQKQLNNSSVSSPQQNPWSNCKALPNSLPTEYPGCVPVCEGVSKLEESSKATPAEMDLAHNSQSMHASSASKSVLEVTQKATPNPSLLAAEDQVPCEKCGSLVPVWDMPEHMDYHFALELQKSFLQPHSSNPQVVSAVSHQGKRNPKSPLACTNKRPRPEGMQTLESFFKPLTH

| SMILES | Potency |
| --- | --- |
| CC1CCN(c2nc3ccc(C(=O)N4CCN(c5ccccc5)CC4)cc3s2)CC1 | inactive |
| Cc1ccc(OCCSc2nc(-c3cccs3)nc3cc(=O)[nH]n23)cc1Cl | 79.4 µM (active) |
| CCOc1ccc(NC(=O)c2cc3c(=O)n(Cc4cccs4)ccc3nc2C)cc1 | inactive |
| Cc1ccc(O)c(NC(=O)CCS(=O)(=O)c2nc(-c3ccc4c(c3)OCO4)cc(C(F)(F)F)n2)c1 | inactive |
| COc1cccc(-n2ccn(CC(=O)NCc3ccc(C)cc3)c(=O)c2=O)c1 | inactive |
| O=c1n(Cc2cccc(C(F)(F)F)c2)c2ccccc2c2nc(-c3ccccc3)nn12 | inactive |
| N=C1C(c2nc3ccccc3s2)=C(O)CN1NC(=O)c1ccc([N+](=O)[O-])cc1 | 50.1 µM (active) |
| O=C(CSc1nc(=O)[nH]c2c1CCCC2)Nc1cc(C(F)(F)F)ccc1Cl | inactive |
| COc1cccc(Cn2c(CNS(=O)(=O)c3ccc(Cl)s3)nc3cccnc32)c1 | inactive |
| CC(=O)c1nn(-c2ccc(OC(F)(F)F)cc2)nc1Nc1ccccc1 | inactive |
| COc1ccc(NC(=O)CSc2nc3ccccc3[nH]2)cc1 | inactive |
| Cc1ccc(CCNC(=O)c2ccc(CNS(=O)(=O)c3ccc(C)cc3)cc2)cc1 | inactive |
| COc1ccc(NC(=O)CCN2CCN(CCO)CC2)cc1 | inactive |
| Cc1oc(-c2ccccc2F)nc1CN1CCC(C(=O)NCCc2ccc(Cl)cc2)CC1 | inactive |
| CC(=O)N1CCc2cc(S(=O)(=O)NC(Cc3ccccc3)C(=O)NCc3ccc(C)cc3)ccc21 (stereo unspecified) | inactive |
| COc1ccccc1-n1c(SCC(=O)O)nc2sc3c(c2c1=O)CCC3 | inactive |
| COc1ccc(Cl)cc1NC(=O)CSc1nc(=O)[nH]c2c1CCCC2 | inactive |
| Cc1ccc(/C=C/C(=O)Nc2ccc([N+](=O)[O-])c(NC(=O)/C=C/c3ccc(C)o3)c2)o1 | 8.91 µM (active) |
| COCCCn1c(Cc2csc(Nc3cccc(Cl)c3)n2)nnc1SCC(=O)OC1CCCCC1 | 7.94 µM (active) |
| COc1cc(O)c2c(=O)c3c(O)c(O)ccc3oc2c1OC | inactive |
| CCCN1CN=C(NS(=O)(=O)c2ccc(NC(C)=O)cc2)NC1 | inactive |
| CC(=O)Nc1ccc(C(=O)OCC(=O)Nc2ccc([N+](=O)[O-])cc2C(F)(F)F)cc1 | inactive |
| CC1CCCN(c2nc3c(S(=O)(=O)c4ccc(C(C)C)cc4)nnn3c3ccsc23)C1 (stereo unspecified) | inactive |
| Cc1ccc(N2NC(=O)/C(=C/C=C/c3ccco3)C2=O)cc1C | 79.4 µM (active) |
| COc1ccccc1OCCCn1c(-c2ccc(Cl)cc2)nc2ccccc2c1=O | inactive |
| O=C(CC(c1cccs1)N1Cc2ccccc2C1=O)Nc1ccc(F)cc1F (stereo unspecified) | inactive |

— PubChem BioAssay AID588591 (National Center for Advancing Translational Sciences (NCATS), 2011)
